According to PubChem BioAssay AID1063 (University of Pittsburgh Molecular Library Screening Center, 2008):
The whole screen tested about 200,000 compounds, of which about 18,000 (9%) were called active. The entries come from a sample that favours actives as a whole. Unmarked numbers belong to inactive results. No stated cut-off is given here; in the data, active means inhibition above about 50%; inactive means the rest.

Assay: Leishmania major promastigote growth inhibition, primary screen (AID 1063);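 further: promastigotes grown with compound for 44 hours at 28 °C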
Conditions: Leishmania major promastigotes, resazurin fluorescence viability; at 10 µM; stronger effect = higher value

Compound | inhibition
Cn1nc(C(F)(F)F)c2cc(C(=O)N3CCOCC3)sc21 | -2.24%
COc1ccccc1NC(=O)c1ccc(C)s1 | 13.5%
Cc1cc(C(=O)COc2ccccc2[N+](=O)[O-])c(C)n1-c1cccc(S(=O)(=O)N2CCOCC2)c1 | 98.9% (active)
O=[N+]([O-])c1ccccc1NCc1ccccc1Cl | 12.2%
CN1C(=O)/C(=C/c2ccc(C(=O)NC3CCCC3)cc2)Oc2ccccc21 | -4.09%
CCOC(=O)C(NC(C)=O)C(=O)Nc1ccc(OC)cc1 (stereo not given) | -2%
O=C(COC(=O)c1ccccc1)Nc1cccc(S(=O)(=O)N2CCOCC2)c1 | -3.29%
COc1ccc(-c2nnc(SC(C)C#N)o2)cc1 (stereo not given) | -3.1%
c1ccc2cc(OCCN3CCCC3)ccc2c1 | 84.2% (active)
O=C(NCCCN1CCOCC1)c1cnn2c(-c3ccccc3)cc(-c3ccccc3)nc12 | 19%
CCCCNC(=O)CCn1c(=S)[nH]c2cc3c(cc2c1=O)OCO3 | -1.74%
O=C(CN1CCC(O)(c2ccccc2)CC1)Nc1ccc2c(c1)OCCO2 | 3.55%
COC(=O)CN1C(=S)N(c2ccccc2)C(=O)C1CC(=O)Nc1ccc(Cl)cc1 (stereo not given) | 50.4% (active)
CCOC(=O)c1cnc2ccc(F)cc2c1Nc1ccc2c(c1)OCCO2 | 85.4% (active)
CCc1ccc2ncc(C(=O)c3ccccc3)c(N3CCOCC3)c2c1 | 10.5%
COC(=O)Cc1csc(/N=C/c2c(O)n(-c3cccc(C(F)(F)F)c3)c(=O)c3ccccc23)n1 | -6.16%
O=C(O)/C=C/C(=O)NNc1ccc([N+](=O)[O-])cc1 | -9.99%
Cc1ccccc1Nc1nc(N)nc(CSc2nnc3ccccn23)n1 | -7.89%
CC(=O)N1CCN(c2ccc(NCc3ccc(C(C)C)cc3)cc2)CC1 | 81.4% (active)
COc1cc2c(cc1OC)C(C(C)C)=NC(C)(C)C2 | -1.29%
O=C(CSc1c2c(nc3ccc(Cl)cc13)CCCC2)NCc1ccco1 | 39.9%
Cc1cc(C)cc(OCC(=O)NCc2cc(C)nc3ccccc23)c1 | 36.5%
Cc1nonc1NC(=O)CSc1nc2ccccc2cc1C#N | 1.85%
NC(=O)c1ccc(CN2CCC(Cc3ccccc3)CC2)cc1 | 86.9% (active)

Compound | inhibition
CCOc1ccc2nc(Cl)c(C3CC(c4ccccc4)=NN3C(=O)c3cccs3)cc2c1 (stereo not given) | 66.5% (active)
O=C(CN1CCN(S(=O)(=O)/C=C/c2ccccc2)CC1)Nc1ccc(N2CCOCC2)cc1 | 7.17%
COc1ccc(NC(=O)N2CCCC(c3nc(-c4ccc(F)cc4)no3)C2)cc1 (stereo not given) | -5.76%
Cc1ccc(S(=O)(=O)CC(=O)Nc2c(C)n(C)n(-c3ccccc3)c2=O)cc1 | 2.54%
Cc1[nH]c2ccccc2c1/C=C(/C#N)C(=O)NC(C)C | 16.4%
COc1ccc2c(c1OC)C(=O)OC2c1c(O)nc(SC)n(-c2ccccc2)c1=O (stereo not given) | -6.91%
COc1ccccc1NC(=O)C1=C(C)NC(=O)NC1c1ccc(C)s1 (stereo not given) | 5.44%
C=C(C)Cn1c(C)cc(C)c(S(=O)(=O)c2ccccc2C)c1=O | 96% (active)
CCN(CC)Cc1nc2sc(C)c(C)c2c(=O)[nH]1 | -6.68%
COc1cc2sc(C)nc2cc1C | -0.96%
CCCC(C)C(=O)NCc1ccncc1 (stereo not given) | -1.46%
CCOC(=O)c1ccccc1NS(=O)(=O)c1ccc(OC)cc1 | 2.32%
CC(C)CC(CC(C)C)=NNC(=O)c1ccc(CSc2nncn2C)cc1 | -4.77%
Cc1ccc(-c2nn(-c3ccccc3)cc2/C=C/C(=O)Nc2cccc(S(N)(=O)=O)c2)cc1 | -2.89%
CCOc1ccc(-c2n[nH]c(C)c2-c2ccccn2)c(O)c1 | 5.25%
CCc1nnc(NC(=O)Cc2cccs2)s1 | -5.86%
O=C(Cn1c(-c2cscn2)nc2ccccc21)Nc1ccc(Cl)cc1 | 16.4%
CC(C)CNC(=O)C(=O)NCc1ccccc1 | -6.83%
Cc1cccc2cc(CN(Cc3cccs3)C(c3nnnn3C3CCCC3)C(C)C)c(=O)[nH]c12 (stereo not given) | 90.3% (active)
CC(C)(C)C(=O)/C(C#N)=C/c1ccc(O)cc1 | -4.15%
COCC(C)NCc1cc(Br)ccc1OC (stereo not given) | -1.49%
O=C(/C=C\NCC(=O)c1ccccc1)c1ccccc1 | 2.41%
COc1cc(NC(=S)NCc2ccc(S(N)(=O)=O)cc2)cc(OC)c1 | 11.8%
CCN(C(=O)COC(=O)c1ccc(COc2ccc3c(C)cc(=O)oc3c2)cc1)C1CCS(=O)(=O)C1 (stereo not given) | -10.4%

Compound | inhibition
Cc1ccnc(NC(=O)CCCOc2ccccc2)c1 | -3.55%
Cc1ccsc1C1C(C#N)=C(N)OC2=C1C(=O)CC(C)(C)C2 (stereo not given) | 9.53%
Cc1cc(C)nc(Nc2cc([N+](=O)[O-])ccc2C)n1 | 2.27%
CC(C)(C)NCc1cc(Br)ccc1OC1CCCC1 | 15.5%
Cc1ccc(C(=O)N/C(=C/c2cccs2)C(=O)NCC2CCCO2)cc1 (stereo not given) | -3.66%
CCN(CC)S(=O)(=O)c1ccc(N(C)CCc2ccc(OC)c(OC)c2)nc1 | 20.7%
CN(C)CCCCCN(C)Cc1cc2ccccc2o1 | 11.6%
CC(=O)O[C@]1(C(C)=O)CC[C@H]2[C@@H]3C=C(C)C4=CC(=O)CC[C@]4(C)[C@H]3CC[C@@]21C | 69.8% (active)
CCN1CCN(CC(=O)Nc2sc3c(c2C#N)CCC3)CC1 | -1.23%
Cc1c(C=O)c2ccccc2n1CC(=O)O | -9.42%
COCCn1nnnc1C(c1cc2ccc(OC)cc2[nH]c1=O)N1CCc2ccccc2C1 (stereo not given) | 5.04%
CCOc1ccc(S(=O)(=O)N(CC(=O)NCC(F)(F)F)Cc2ccco2)cc1 | -5.48%
O=C(c1cccs1)N1CCCC(c2nc(-c3ccc(F)cc3)no2)C1 (stereo not given) | -8.27%
CCCn1c(=NC(C)=O)c(C(=O)OCC)cc2c(=O)n3ccccc3nc21 | 7.11%
COc1ccc(S(=O)(=O)N2CCC(C(=O)OCC(=O)c3ccccc3)CC2)cc1[N+](=O)[O-] | -6.1%
Cc1nc(-c2ccc(Cl)cc2)sc1C(=O)CBr | -12.4%
Cc1ccc(S(=O)(=O)N(C)c2ccc(OCC(=O)NC3=NCCS3)cc2)cc1 | 1.37%
O=C(/C=C/c1cccs1)c1cc(Cl)ccc1OC(=O)N1CCOCC1 | 100% (active)
CN(C)c1cc[n+](Cc2ccccc2)cc1 | -2.95%
Cc1nc(-c2ccccc2)sc1C(=O)/C=C/N(C)C | -7.03%
CCc1cccc(C)c1NC(=S)N(CCCN1CCN(C)CC1)Cc1cccs1 | 22.3%
Cc1ccc(NC(=S)N/N=C2/CCCc3c(C)cc(C)cc32)cc1 | -7.12%
CSc1ccc(/C=N\NC(=O)CC(=O)NC(C)C)cc1 | 3.48%
O=C(COC(=O)CNS(=O)(=O)c1ccccc1)NC12CC3CC(CC(C3)C1)C2 | 1.38%

Compound | inhibition
COc1ccccc1N1CCN(C(=O)c2cn(-c3ccccc3)nc2-c2cccnc2)CC1 | 84.2% (active)
Cc1csc(CN(C)C(=O)CC2C(=O)NCCN2CC(C)(C)C)n1 (stereo not given) | -1.56%
CCOC(=O)c1c(NC(=O)CCl)sc(C(=O)N(CC)CC)c1C | 100% (active)
O=C(NN1C(=O)C2C3C=CC(O3)C2C1=O)c1ccccc1 (stereo not given) | -9.99%
NNc1nc2c(Cl)cccc2s1 | 99.1% (active)
O=C(c1cc2c(s1)CCC2)N1CCN(c2ccccc2)CC1 | 93.8% (active)
O=C(NN=C1CCC(=NNC(=O)c2cccnc2)CC1)c1cccnc1 | -9.82%
CCOC(=O)c1c(C)[nH]c2c1-c1ccccc1C(=O)C2=O | 100% (active)
CCOc1cc(NC(=S)NCCCN(C)C)c(OCC)cc1NC(=O)C1CC1 | -0.62%
COc1cccc(-n2c(=S)sc3c(=O)n(-c4ccccc4OC)c(SCC4OCCO4)nc32)c1 | 19.1%
Cc1ccc(CSc2nc3[nH]ncc3c(=O)[nH]2)cc1 | -3.25%
CN(C)Cc1ccccc1C1(O)c2ccccc2CSc2ccccc21 (stereo not given) | 77.4% (active)
Cn1cnnc1SCc1nnc(-c2ccccc2Br)o1 | -7.2%
NS(=O)(=O)c1ccc(NC(=O)COC(=O)c2ccco2)cc1 | 0.53%
COc1ccc(CCn2c(=N)c(C(=O)NCc3ccco3)cc3c(=O)n4cccc(C)c4nc32)cc1 | 67.1% (active)
S=c1[nH]nc(CSCc2ccc(Cl)cc2Cl)n1-c1ccccc1 | 14.5%
O=C1NC(c2ccc(-c3ccccc3[N+](=O)[O-])o2)C(C(=O)c2ccc(Cl)cc2)C(O)(C(F)(F)F)N1 (stereo not given) | 57.7% (active)
Cc1ccc(NC(=O)c2oc3ccccc3c2C)c([N+](=O)[O-])c1 | -2.37%
COc1ccc(/C=N/NC(=O)c2ccccc2)cc1OS(=O)(=O)c1ccccc1 | 4.68%
CCOc1ccc(CN(Cc2ccco2)S(=O)(=O)c2ccc(-n3cnnn3)c(OC)c2)cc1 | 95.5% (active)
Cc1ccccc1CN1CCN(CC(=O)NCc2ccccn2)C1=O | -4.22%
O=C1NC(c2cccc(Cl)c2)Nc2ccccc21 (stereo not given) | -1.93%
CSc1ccc(S(=O)(=O)NCc2ccc(Cl)cc2)cc1 | -1.27%
